According to PubChem BioAssay (NCATS):
Records with an inconclusive call do not appear. Activity calls are given as the source filed them. Unless noted, calls come from the whole dose curve; as a rule, active = well fitted curve in the direction sought with a large enough effect; inconclusive = small, poorly fitted or top-dose-only effect, or another doubt; inactive = no such curve, though single readings can be large; an effect the other way counts as inactive or inconclusive.

Legend:
[1] = biological target: ATP-dependent 6-phosphofructokinase (Trypanosoma brucei brucei) (UniProt O15648); test: qHTS Assay to Find Inhibitors of T. brucei phosphofructokinase: hit validation (AID 492961);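 note: luminescence reports ADP formed as PFK phosphorylates fructose-6-phosphate with ATP; % is set by controls: 0 for no effect and ±100 for the full control effect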
Sequence of ATP-dependent 6-phosphofructokinase (Trypanosoma brucei brucei) (O15648 whole entry, looked up): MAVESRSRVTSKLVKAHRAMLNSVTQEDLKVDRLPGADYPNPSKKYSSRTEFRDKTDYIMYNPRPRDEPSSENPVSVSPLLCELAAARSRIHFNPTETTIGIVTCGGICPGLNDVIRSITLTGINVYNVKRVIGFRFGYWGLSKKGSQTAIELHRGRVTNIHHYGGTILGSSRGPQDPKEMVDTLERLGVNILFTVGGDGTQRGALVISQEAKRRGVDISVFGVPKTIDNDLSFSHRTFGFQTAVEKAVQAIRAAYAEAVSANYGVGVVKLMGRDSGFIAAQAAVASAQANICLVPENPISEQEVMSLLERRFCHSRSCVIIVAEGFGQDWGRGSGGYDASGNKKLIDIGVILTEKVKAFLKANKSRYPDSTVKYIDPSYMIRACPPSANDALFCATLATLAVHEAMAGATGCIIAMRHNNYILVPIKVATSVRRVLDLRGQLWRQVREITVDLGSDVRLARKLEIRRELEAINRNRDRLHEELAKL
In short: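 Percent activity derived from corrected luminescence, normalized between 0x and 1x enzyme controls, then fitted to concentration-response curves. Conditions: 1.25 nM PFK, 0.1 mM ATP, 0.5 mM F6P, 45 min RT.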

[2] = biological target: Glucocorticoid receptor (Homo sapiens) (UniProt P04150); test: qHTS assay for small molecule agonists of glucocorticoid receptor signaling (AID 588532; active = well fitted curve in the direction sought with a large enough effect in the signal ratio, with a control signal flat; the % refers to the signal ratio;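 note: 100% = dexamethasone at 0.1 µM and 0% = DMSO only wells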); details: HeLa MMTV-bla, beta-lactamase ratio, agonist, 18 h; stronger effect = higher value; percent of dexamethasone control, DMSO zero
Sequence of Glucocorticoid receptor (Homo sapiens) (P04150 whole entry, looked up): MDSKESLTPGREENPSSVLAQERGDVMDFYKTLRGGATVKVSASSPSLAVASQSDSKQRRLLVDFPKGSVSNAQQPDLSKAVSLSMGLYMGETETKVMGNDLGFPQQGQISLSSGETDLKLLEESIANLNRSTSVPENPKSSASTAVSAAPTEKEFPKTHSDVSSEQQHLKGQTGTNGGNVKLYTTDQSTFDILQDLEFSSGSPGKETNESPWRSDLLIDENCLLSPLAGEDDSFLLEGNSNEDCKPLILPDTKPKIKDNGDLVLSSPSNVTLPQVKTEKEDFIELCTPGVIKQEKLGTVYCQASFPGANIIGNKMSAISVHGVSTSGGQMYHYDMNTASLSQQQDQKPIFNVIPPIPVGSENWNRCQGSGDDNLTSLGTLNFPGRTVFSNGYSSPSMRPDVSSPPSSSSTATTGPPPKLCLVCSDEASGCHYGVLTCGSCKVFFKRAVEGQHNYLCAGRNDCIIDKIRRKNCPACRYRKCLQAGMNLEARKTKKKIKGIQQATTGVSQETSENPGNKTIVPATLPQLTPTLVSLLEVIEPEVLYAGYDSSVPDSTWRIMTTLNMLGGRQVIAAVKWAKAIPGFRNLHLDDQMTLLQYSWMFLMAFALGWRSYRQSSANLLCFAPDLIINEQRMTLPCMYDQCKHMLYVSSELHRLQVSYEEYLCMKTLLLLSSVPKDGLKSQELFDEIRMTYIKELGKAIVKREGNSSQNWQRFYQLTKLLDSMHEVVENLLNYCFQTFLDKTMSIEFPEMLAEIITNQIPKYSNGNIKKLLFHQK
In short: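 Titration series, up to 92 uM, applied to GRE-bla HeLa cells for 18 h at 37 C. Detection by CCF4 FRET substrate after 2 h at RT.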

[3] = qHTS assay for small molecule antagonists of peroxisome proliferator-activated receptor delta signaling (AID 588535; active = well fitted inhibition curve with a large enough effect in the signal ratio, with a control signal flat, not every such curve was filed as active; the % refers to the signal ratio;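 for max response: cells co-treated with a PPAR-delta agonist as stimulator during compound exposure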); details: HEK293T PPARd-UAS-bla, beta-lactamase FRET ratio, 18 h; 460 nm channel
In short: (§1)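 Reporter: UAS-bla under PPAR-delta response element, HEK293T host. Medium: 2% charcoal/dextran FBS. Dosing: titration, 18 hrs, 37 C. Detection: CCF4, 2 hrs RT, 405 ex/460 and 530 em.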

[4] = biological target: Peroxisome proliferator-activated receptor delta (Homo sapiens) (UniProt Q03181); test: as above
Sequence of Peroxisome proliferator-activated receptor delta (Homo sapiens) (Q03181 whole entry, looked up): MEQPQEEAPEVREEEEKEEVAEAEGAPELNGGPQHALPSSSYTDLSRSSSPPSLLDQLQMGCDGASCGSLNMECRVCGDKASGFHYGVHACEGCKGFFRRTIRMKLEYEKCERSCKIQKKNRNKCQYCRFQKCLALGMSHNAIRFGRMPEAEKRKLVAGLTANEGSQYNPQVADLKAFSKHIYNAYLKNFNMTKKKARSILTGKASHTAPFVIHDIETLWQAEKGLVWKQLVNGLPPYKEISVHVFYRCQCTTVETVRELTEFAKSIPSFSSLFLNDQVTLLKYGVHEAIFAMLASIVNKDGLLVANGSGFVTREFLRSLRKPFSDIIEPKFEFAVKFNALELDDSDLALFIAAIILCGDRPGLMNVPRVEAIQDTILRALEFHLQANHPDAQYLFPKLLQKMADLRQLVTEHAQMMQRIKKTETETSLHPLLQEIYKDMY
In short: as §1

[5] = biological target: Peroxisome proliferator-activated receptor gamma (Homo sapiens) (UniProt P37231); test: qHTS assay for small molecule agonists of peroxisome proliferator-activated receptor gamma signaling (AID 588536; active = well fitted curve in the direction sought with a large enough effect in the signal ratio, with a control signal flat, not every such curve was filed as active; the % refers to the signal ratio;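 note: 0% = DMSO basal wells and 100% = rosiglitazone at 2 µM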)
Sequence of Peroxisome proliferator-activated receptor gamma (Homo sapiens) (P37231 whole entry, looked up): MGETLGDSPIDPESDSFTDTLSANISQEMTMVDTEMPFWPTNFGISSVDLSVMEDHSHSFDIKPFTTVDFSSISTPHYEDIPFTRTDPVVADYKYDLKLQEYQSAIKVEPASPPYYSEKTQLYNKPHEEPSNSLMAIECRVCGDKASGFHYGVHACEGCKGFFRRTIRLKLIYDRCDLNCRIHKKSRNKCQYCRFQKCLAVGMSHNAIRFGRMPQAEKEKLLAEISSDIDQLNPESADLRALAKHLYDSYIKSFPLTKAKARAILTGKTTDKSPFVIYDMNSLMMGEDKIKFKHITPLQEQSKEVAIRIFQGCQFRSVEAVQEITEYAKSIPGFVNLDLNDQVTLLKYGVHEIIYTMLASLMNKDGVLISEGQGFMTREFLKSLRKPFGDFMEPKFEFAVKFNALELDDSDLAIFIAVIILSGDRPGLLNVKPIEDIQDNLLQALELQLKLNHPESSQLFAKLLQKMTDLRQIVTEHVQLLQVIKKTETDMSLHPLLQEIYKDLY
In short: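 Ratiometric blue/green fluorescence (405 nm excitation; 460 and 530 nm emission) from CCF4-loaded HEK293 reporter cells serves as signal. Exposure to test compounds lasts 16 h at 37 C in medium containing 1% charcoal/dextran-treated serum.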

[6] = biological target: Peroxisome proliferator-activated receptor gamma (Homo sapiens) (UniProt P37231); test: qHTS assay for small molecule antagonists of peroxisome proliferator-activated receptor gamma signaling (AID 588537; active = well fitted inhibition curve with a large enough effect in the signal ratio, with a control signal flat, not every such curve was filed as active; the % refers to the signal ratio;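 note: reporter cells co-stimulated with 50 nM rosiglitazone agonist during compound treatment; % of control where 0% means no effect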)
In short: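 We seeded GeneBLAzer HEK293 reporter cells at 3000 per well, allowed 6-6.5 h attachment at 37 C, then co-treated with test compound titrations and 50 nM rosiglitazone overnight (16 h). Inhibition was quantified from 460/530 nm emission ratios.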

[7] = biological target: Vitamin D3 receptor (Homo sapiens) (UniProt P11473); test: qHTS assay for small molecule antagonists of vitamin D receptor signaling (AID 588541; calls by dose curve;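 note: receptor activated by calcitriol during compound treatment; % is set by controls: 0 for no effect and ±100 for the full control effect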)
Sequence of Vitamin D3 receptor (Homo sapiens) (P11473 whole entry, looked up): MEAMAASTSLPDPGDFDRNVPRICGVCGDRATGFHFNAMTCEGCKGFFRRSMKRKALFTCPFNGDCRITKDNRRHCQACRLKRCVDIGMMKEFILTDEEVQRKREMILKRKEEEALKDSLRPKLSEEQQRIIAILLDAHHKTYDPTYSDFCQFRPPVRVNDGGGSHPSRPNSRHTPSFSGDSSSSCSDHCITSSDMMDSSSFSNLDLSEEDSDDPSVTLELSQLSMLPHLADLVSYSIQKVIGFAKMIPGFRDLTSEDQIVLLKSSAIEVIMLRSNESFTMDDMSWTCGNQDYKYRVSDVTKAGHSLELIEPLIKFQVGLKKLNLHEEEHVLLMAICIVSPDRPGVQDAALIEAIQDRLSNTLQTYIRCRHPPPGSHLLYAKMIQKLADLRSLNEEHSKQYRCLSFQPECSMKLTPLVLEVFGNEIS
In short: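 VDR-UAS-bla HEK293T cells (2000/well, 2% charcoal-stripped FBS) were treated with titrated compounds plus 1-alpha,25-dihydroxyvitamin D3 (50 nM or 3 nM final) for 16 h at 37 C. CCF4 beta-lactamase fluorescence was read; Hill fits gave IC50.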

[8] = biological target: Vitamin D3 receptor (Homo sapiens) (UniProt P11473); test: qHTS assay for small molecule agonists of vitamin D receptor signaling (AID 588543; calls by dose curve;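 note: 0% = DMSO basal and 100% = reference agonist control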)
In short: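 Measured: β-lactamase reporter activity (CCF4, 405 nm excitation, 460/530 nm emission) in HEK293T VDR-UAS-bla cells after 16 h compound exposure at 37 °C. Normalization against 50 nM 1α,25-dihydroxyvitamin D3 and DMSO; Hill-fit EC50.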

[9] = qHTS assay for small molecule agonists of retinoid X receptor alpha signaling (AID 588544; calls by dose curve;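 for activation: 0% = DMSO basal wells and 100% = reference agonist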); details: HEK293T RXRa-UAS-bla, beta-lactamase reporter, 18 h; 530 nm emission
[10] = biological target: Retinoic acid receptor RXR-alpha (Homo sapiens) (UniProt P19793); test: as above
Sequence of Retinoic acid receptor RXR-alpha (Homo sapiens) (P19793 whole entry, looked up): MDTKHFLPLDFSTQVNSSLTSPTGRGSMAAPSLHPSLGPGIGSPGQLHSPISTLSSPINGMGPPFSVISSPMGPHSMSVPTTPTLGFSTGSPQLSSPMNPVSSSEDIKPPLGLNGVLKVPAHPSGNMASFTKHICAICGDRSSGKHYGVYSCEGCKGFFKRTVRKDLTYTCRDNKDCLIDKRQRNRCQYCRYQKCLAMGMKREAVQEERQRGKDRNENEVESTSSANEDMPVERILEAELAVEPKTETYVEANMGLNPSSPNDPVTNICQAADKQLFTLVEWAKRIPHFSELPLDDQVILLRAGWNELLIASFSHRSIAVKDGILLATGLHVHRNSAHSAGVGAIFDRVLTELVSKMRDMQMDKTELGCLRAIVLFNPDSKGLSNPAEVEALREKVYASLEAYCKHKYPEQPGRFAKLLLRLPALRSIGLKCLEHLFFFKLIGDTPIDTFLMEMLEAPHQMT

[11] = biological target: Thyroid hormone receptor beta (Homo sapiens) (UniProt P10828); test: qHTS assay for small molecule agonists of thyroid hormone receptor beta signaling (AID 588545; calls by dose curve;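 note: 0% = DMSO only and 100% = 10 nM T3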)
Sequence of Thyroid hormone receptor beta (Homo sapiens) (P10828 whole entry, looked up): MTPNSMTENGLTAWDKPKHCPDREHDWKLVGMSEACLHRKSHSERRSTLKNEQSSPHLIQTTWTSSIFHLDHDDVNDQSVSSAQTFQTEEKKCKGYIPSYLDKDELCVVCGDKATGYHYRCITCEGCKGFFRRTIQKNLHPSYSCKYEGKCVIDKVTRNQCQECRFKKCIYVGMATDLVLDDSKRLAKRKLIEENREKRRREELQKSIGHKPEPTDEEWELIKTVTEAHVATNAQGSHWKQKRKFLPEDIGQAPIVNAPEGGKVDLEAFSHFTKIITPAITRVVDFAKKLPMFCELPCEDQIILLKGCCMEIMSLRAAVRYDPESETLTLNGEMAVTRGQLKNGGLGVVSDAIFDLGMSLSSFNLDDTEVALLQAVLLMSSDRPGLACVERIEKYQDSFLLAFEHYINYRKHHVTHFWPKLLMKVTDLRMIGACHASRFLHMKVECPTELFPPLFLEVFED
In short: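 TR-UAS-bla GripTite HEK 293 cells (2500/well, medium with 2% charcoal/dextran FBS) were treated in agonist mode for 18 h at 37 C, titrated. Beta-lactamase was read by CCF4 ratio after 2 h; normalized to 10 nM T3 (100%) and DMSO, Hill-fitted for EC50 and efficacy.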

[12] = qHTS assay for small molecule antagonists of retinoid X receptor alpha signaling (AID 588546; active = well fitted inhibition curve with a large enough effect in the signal ratio, with a control signal flat, not every such curve was filed as active; the % refers to the signal ratio;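 note: cells stimulated with 9-cis-retinoic acid as agonist; % is set by controls: 0 for no effect and ±100 for the full control effect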); details: HEK293T RXRa-UAS-bla, beta-lactamase ratio, antagonist mode; measured here: W530 green channel, cytotoxicity proxy
In short: (§2)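 Beta-lactamase reporter inhibition, read as CCF4 fluorescence ratio (ex 405, em 460/530 nm) after 2 h at RT. HEK293T UAS-bla cells, 2500/well, were stimulated with 9-cis-RA at 500 or 100 nM final alongside test compound for 18 h at 37 C.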

[13] = biological target: Retinoic acid receptor RXR-alpha (Homo sapiens) (UniProt P19793); test: as above; details: HEK293T RXRa-UAS-bla, beta-lactamase ratio, antagonist mode
In short: as §2

[14] = biological target: Luciferin 4-monooxygenase (Photinus pyralis) (UniProt P08659); test: Biochemical firefly luciferase enzyme assay for NPC (AID 624030);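 note: purified P. pyralis luciferase at 10 nM with luciferin and ATP substrate; 0% = DMSO and -100% = full luciferase inhibition by PTC124 control; nearly all actives have a fitted effect of over 70% in size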
Sequence of Luciferin 4-monooxygenase (Photinus pyralis) (P08659 whole entry, looked up): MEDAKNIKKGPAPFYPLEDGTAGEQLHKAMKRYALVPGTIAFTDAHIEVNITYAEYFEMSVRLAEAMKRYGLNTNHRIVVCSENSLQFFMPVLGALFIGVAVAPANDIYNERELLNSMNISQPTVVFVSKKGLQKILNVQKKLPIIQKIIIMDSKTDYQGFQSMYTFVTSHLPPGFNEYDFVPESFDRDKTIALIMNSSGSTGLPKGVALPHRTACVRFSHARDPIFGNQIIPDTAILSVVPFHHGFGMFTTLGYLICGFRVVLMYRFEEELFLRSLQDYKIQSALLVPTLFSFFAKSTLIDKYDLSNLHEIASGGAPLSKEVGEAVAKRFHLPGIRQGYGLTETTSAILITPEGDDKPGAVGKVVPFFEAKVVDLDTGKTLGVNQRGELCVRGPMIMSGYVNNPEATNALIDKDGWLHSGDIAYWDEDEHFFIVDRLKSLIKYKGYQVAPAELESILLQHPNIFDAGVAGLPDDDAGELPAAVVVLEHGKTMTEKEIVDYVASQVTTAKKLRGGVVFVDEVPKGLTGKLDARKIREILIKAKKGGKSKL
In short: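 Counter-screen for direct inhibition of the luciferase enzyme by approved-drug library compounds, run at 10 nM enzyme in 50 mM Tris acetate (final). Luminescence was read within 5 min of enzyme-buffer addition and normalized to PTC124 versus DMSO (0%).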

[15] = S16 Schwann cell PMP22 intronic element firefly luciferase assay (AID 624032);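 note: plate controls were DMSO for no effect and PTC124 positive control mean for full effect; nearly all actives have a fitted effect of over 30% in size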
In short: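 Rat S16 Schwann cells stably carrying a PMP22 intronic element-driven Fluc reporter were seeded overnight, then exposed to compounds for 24 h at 37 °C. Luminescence was normalized to PTC124 (positive control) and DMSO (0% activity).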

[16] = S16 Schwann cell PMP22 intronic element beta-lactamase assay (AID 624044; calls by dose curve;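 note: 0% = DMSO and -100% = potassium clavulanate positive control; nearly all actives have a fitted effect of over 15% in size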)
In short: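 Rat S16 Schwann cells with beta-Lac driven by a PMP22 intronic element, compound-treated 24 h at 37 °C. LiveBLAzer FRET B/G read: 460 nm normalized to potassium clavulanate vs DMSO; 535 nm FRET as viability; concentration-effect curves classified.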

[17] = qHTS assay for small molecule activators of the p53 signaling pathway (AID 651743; active = well fitted activation curve with a large enough effect in the signal ratio, not every such curve was filed as active; the % refers to the signal ratio; note: % of control where 0% means no effect); details: HCT-116 p53RE-bla, beta-lactamase FRET ratio, 16 h; activation: stronger effect = higher value
In short: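 Cell-based beta-lactamase reporter (p53 response elements, HCT-116 background). After a 5-hour preincubation, cells received compound for 16 hours at 37 C; substrate development ran 2 hours at room temperature.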

[18] = qHTS assay for small molecule activators of the nuclear factor-kappa B (NF-kB) signaling pathway (AID 651749; active = well fitted activation curve with a large enough effect in the signal ratio; the % refers to the signal ratio; note: % of control where 0% means no effect); details: NF-kB-bla ME-180 cells, beta-lactamase FRET ratio, 16 h; stronger effect = higher value
In short: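 Screening used 2,000 ME-180 reporter cells per well exposed to pinned compound (23 nL) or DMSO; after 16 hr at 37C, beta-lactamase expression under NF-kB control was assessed through FRET.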

[19] = qHTS assay for environmental chemicals that activate the Aryl hydrocarbon Receptor (AhR) signaling pathway (AID 651777); details: 1A2-DRE human hepatoma cells, luciferase, 24 h; activation: stronger effect = higher value; note: % of control where 0% means no effect; nearly all actives have a fitted effect of over 15% in size
In short: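 Measured luciferase activity, read 30 min after One-Glo addition at room temperature, from human hepatoma cells bearing a dioxin response element–CYP1A2 promoter reporter and exposed to compound for 24 hr at 37 C.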

[20] = biological target: Peroxisome proliferator-activated receptor alpha (Homo sapiens) (UniProt Q07869); test: qHTS assay for small molecule agonists of the peroxisome proliferator-activated receptor alpha (PPARalpha) signaling pathway (AID 651778); details: PathHunter PPARalpha complementation, chemiluminescence, 6 h; max response: stronger effect = higher value; note: % of control where 0% means no effect
Sequence of Peroxisome proliferator-activated receptor alpha (Homo sapiens) (Q07869 whole entry, looked up): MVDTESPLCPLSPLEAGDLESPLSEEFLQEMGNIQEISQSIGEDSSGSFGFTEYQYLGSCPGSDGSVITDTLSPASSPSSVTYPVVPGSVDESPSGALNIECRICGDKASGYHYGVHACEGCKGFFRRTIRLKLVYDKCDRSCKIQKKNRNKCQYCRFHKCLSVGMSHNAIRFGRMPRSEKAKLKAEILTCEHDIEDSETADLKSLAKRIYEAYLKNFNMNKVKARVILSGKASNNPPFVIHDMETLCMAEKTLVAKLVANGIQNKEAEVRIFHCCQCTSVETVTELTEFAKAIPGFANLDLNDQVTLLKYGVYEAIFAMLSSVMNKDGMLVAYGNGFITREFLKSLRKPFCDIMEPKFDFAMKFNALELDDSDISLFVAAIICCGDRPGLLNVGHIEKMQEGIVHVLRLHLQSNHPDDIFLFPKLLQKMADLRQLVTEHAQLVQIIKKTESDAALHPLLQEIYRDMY
In short: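 Cells plated at 2,000/well and held overnight at 37 C, 5% CO2, then compound added by pin tool for 6 hr; after PathHunter detection reagent and 60 min at room temperature, chemiluminescence from enzyme complementation was read.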

[21] = qHTS assay for small molecule agonists of the antioxidant response element (ARE) signaling pathway measured by Nrf2-dependant transcriptional activity (AID 720636; active = well fitted curve in the direction sought with a large enough effect in the repeat runs; an effect the other way counts as inactive or inconclusive;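 note: HepG2 cells with an ARE-driven luciferase reporter; % of control where 0% means no effect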)
In short: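 In HepG2 cells engineered with an Nrf2-responsive luciferase gene, ARE induction was quantified as luminescence after 16 hr compound treatment at 37 C.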

[22] = qHTS assay for small molecule agonists of the antioxidant response element (ARE) signaling pathway measured by Nrf2-dependant transcriptional activity - cell viability counter screen (AID 720653; active = well fitted curve in the direction sought with a large enough effect in the repeat runs; an effect the other way counts as inactive or inconclusive; note: % is set by controls: 0 for no effect and ±100 for the full control effect); details: ARE-bla HepG2 viability, CellTiter-Glo ATP luminescence, 16 h; max response: stronger effect = lower value
In short: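 ARE-bla HepG2 cells (2,000/well) rested 5 hrs at 37C/5% CO2, then exposed to compounds in DMSO for 16 hrs. Viability was read in the same wells as intracellular ATP by luminescence, 30 min at room temperature after reagent addition.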

[23] = qHTS assay for cell viability of HEK293 cells (AID 743288); details: ATP luminescence (CellTiter-Glo), 18 h; max response: stronger effect = lower value; note: % is set by controls: 0 for no effect and ±100 for the full control effect; nearly all actives have a fitted effect of over 50% in size
In short: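 Luminescent ATP quantitation served as the viability read-out. Cells (parental HEK293, 2,000/well) received compounds after at least 5 h at 37 C and were exposed for 18 h before a 30 min room-temperature reagent step.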

[24] = qHTS assay for cell viability of the p53RE-bla HCT-116 cell line (AID 743292); note: % is set by controls: 0 for no effect and ±100 for the full control effect; nearly all actives have a fitted effect of over 55% in size
In short: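 Intracellular ATP of p53RE-bla HCT-116 cells measured by luciferase luminescence following 16 h compound incubation at 37 C; DMSO-only wells served as vehicle controls.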

[25] = biological target: Glutathione peroxidase 1 (Homo sapiens) (UniProt P07203); test: Primary qHTS Assay for Inhibitors of Recombinant Selenoprotein Glutathione Peroxidase 1 (GPX1) (AID 1845191); note: % is set by controls: 0 for no effect and ±100 for the full control effect; nearly all actives have a fitted effect of over 65% in size
Sequence of Glutathione peroxidase 1 (Homo sapiens) (P07203 whole entry, looked up): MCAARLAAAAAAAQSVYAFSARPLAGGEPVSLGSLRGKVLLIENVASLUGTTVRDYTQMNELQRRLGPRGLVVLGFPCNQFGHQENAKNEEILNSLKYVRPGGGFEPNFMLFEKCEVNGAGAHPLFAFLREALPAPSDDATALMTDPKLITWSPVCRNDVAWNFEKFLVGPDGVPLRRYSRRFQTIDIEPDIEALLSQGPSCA
In short: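 Recombinant GPX1 (10 nM final) was preincubated with compound for 30 min at room temperature, then reacted with 1 mM GSH, 0.5 mM CHP, 0.5 mM NADPH and 100 nM glutathione reductase; NADPH fluorescence (340/450 nm) was read at 0 and 15 min.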

[26] = qHTS profiling for inhibitors of Plasmodium falciparum proliferation (AID 504749);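 note: 0% = DMSO vehicle and full inhibition = artemisinin control; nearly all actives have a fitted effect of over 60% in size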; details: P. falciparum in erythrocytes, SYBR Green DNA, 72 h, at 28.7 µM (top of the series)
In short: (§3)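 Parasite proliferation within erythrocytes, 72 h exposure. Endpoint: SYBR Green I fluorescence after overnight lysis at room temperature. Controls: 0.29 uM artemisinin, DMSO.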

3D7 = test: as above; details: P. falciparum in erythrocytes, SYBR Green DNA, 72 h; series mostly up to 28.7 µM
In short: as §3

7G8 = test: as above; details: P. falciparum in erythrocytes, SYBR Green DNA, 72 h; series mostly up to 28.7 µM
In short: as §3

AA1029 = test: as above; details: P. falciparum in erythrocytes, SYBR Green DNA, 72 h; series mostly up to 28.7 µM
In short: as §3

AS120 = test: as above; details: P. falciparum in erythrocytes, SYBR Green DNA, 72 h; series mostly up to 28.7 µM
In short: as §3

ATS189 = test: as above; details: P. falciparum in erythrocytes, SYBR Green DNA, 72 h; series mostly up to 28.7 µM
In short: as §3

ATS95 = test: as above; details: P. falciparum in erythrocytes, SYBR Green DNA, 72 h; series mostly up to 28.7 µM
In short: as §3

C2A = test: as above; details: P. falciparum in erythrocytes, SYBR Green DNA, 72 h; series mostly up to 28.7 µM
In short: as §3

CP185 = test: as above; details: P. falciparum in erythrocytes, SYBR Green DNA, 72 h; series mostly up to 28.7 µM
In short: as §3

CP191 = test: as above; details: P. falciparum in erythrocytes, SYBR Green DNA, 72 h; series mostly up to 28.7 µM
In short: as §3

CP192 = test: as above; details: P. falciparum in erythrocytes, SYBR Green DNA, 72 h; series mostly up to 28.7 µM
In short: as §3

CP194 = test: as above; details: P. falciparum in erythrocytes, SYBR Green DNA, 72 h; series mostly up to 28.7 µM
In short: as §3

CP201 = test: as above; details: P. falciparum in erythrocytes, SYBR Green DNA, 72 h; series mostly up to 28.7 µM
In short: as §3

CP203 = test: as above; details: P. falciparum in erythrocytes, SYBR Green DNA, 72 h; series mostly up to 28.7 µM
In short: as §3

CP211 = test: as above; details: P. falciparum in erythrocytes, SYBR Green DNA, 72 h; series mostly up to 28.7 µM
In short: as §3

CP215 = test: as above; details: P. falciparum in erythrocytes, SYBR Green DNA, 72 h; series mostly up to 28.7 µM
In short: as §3

CP217 = test: as above; details: P. falciparum in erythrocytes, SYBR Green DNA, 72 h; series mostly up to 28.7 µM
In short: as §3

CP237 = test: as above; details: P. falciparum in erythrocytes, SYBR Green DNA, 72 h; series mostly up to 28.7 µM
In short: as §3

CC1(C)S[C@@H]2[C@H](NC(=O)COc3ccccc3)C(=O)N2[C@H]1C(=O)O
-19.5%: max response [12]
-5.75%: max response [9]
39.2%: max response [3]
inactive: outcome [1] | activation [2] 10.3% | Potency [4] | outcome [5] | outcome [6] | outcome [7] | outcome [8] | outcome [10] | outcome [11] | max response [13] 2.91% | Potency [14] | Potency [15] | Potency [16] | activation [17] -0.552% | activation [18] -1.54% | activation [19] -1.58% | max response [20] -2.73% | Potency [21] | max response [22] -8.85% | max response [23] -6.9% | Potency [24] | Potency [25] | activity, negative = inhibition ([26]; parasite line A) 4.88% | activity, negative = inhibition ([26]; parasite line B) 4.38% | Potency (3D7) | Potency (7G8) | Potency (AA1029) | Potency (AS120) | Potency (ATS189) | Potency (ATS95) | Potency (C2A) | Potency (CP185) | Potency (CP191) | Potency (CP192) | Potency (CP194) | Potency (CP201) | Potency (CP203) | Potency (CP211) | Potency (CP215) | Potency (CP217) | Potency (CP237)
